# Measurements as given in the supplement of paper PMC10849652.
# The full data set covers some 8,800 targets. This sample favours those with a hit. About 0.5% of all pairs of compound and target were hits. A number with no mark means an inactive call.
# Legend:
# Test in all cases: log2 fold change, soluble protein after heating vs DMSO (PISA); higher = thermal stabilisation; K562 lysate, 10 uM; active = over 0.2 and 3.5 SD of the protein, either way, in both replicates (recomputed)
# vemurafenib = compound: CCCS(=O)(=O)Nc1ccc(F)c(C(=O)c2c[nH]c3ncc(-c4ccc(Cl)cc4)cc23)c1F [vemurafenib]
# In short: (§1)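 Dounce homogenisation of K562 pellets in PBS pH 7.4 with 1 mM MgCl2 produced a crude extract, used at 1 mg/mL protein. Exposure to 10 μM compound lasted 30 min, and aliquots were then heated for 3 min across 48°C-58°C, pooled and brought to 0.5% NP-40 at 4°C. The supernatant after 21,000xg for 90 min was quantified by TMTpro 16plex LC-MS/MS with channel sums equalised. Duplicate values are given as log-two fold change in thermal stability relative to solvent controls.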
# [1] = compound: CCCS(=O)(=O)Nc1ccc(F)c(C(=O)c2c[nH]c3ncc(Cl)cc23)c1F
# In short: as §1
# barasertib = compound: CCN(CCCOc1ccc2c(Nc3cc(CC(=O)Nc4cccc(F)c4)[nH]n3)ncnc2c1)CCOP(=O)(O)O [barasertib]
# In short: as §1
# [2] = compound: CC[C@@H]1C(=O)N(C)c2cnc(Nc3ccc(C(=O)NC4CCN(C)CC4)cc3OC)nc2N1C1CCCC1
# In short: as §1
# volasertib = compound: CC[C@@H]1C(=O)N(C)c2cnc(Nc3ccc(C(=O)N[C@H]4CC[C@H](N5CCN(CC6CC6)CC5)CC4)cc3OC)nc2N1C(C)C [volasertib]
# In short: as §1
# [3] = compound: CCn1c(C(=O)N(C2CC2)C2CC2)cc2c3c(ncn3C)c(Nc3cc(C)n(C)n3)nc21
# In short: as §1
# [4] = compound: CCn1cc(-c2ccnc3[nH]c(-c4cccc(CN(C)C)c4)cc23)c(-c2ccc(NC(=O)N(C)C)cc2)n1
# In short: as §1
# [5] = compound: CN1CCC(CNc2ccc3ncc(-c4cccc(OC(F)(F)F)c4)n3n2)CC1
# In short: as §1
# saracatinib = compound: CN1CCN(CCOc2cc(OC3CCOCC3)c3c(Nc4c(Cl)ccc5c4OCO5)ncnc3c2)CC1 [saracatinib]
# In short: as §1
# sotrastaurin = compound: CN1CCN(c2nc(C3=C(c4c[nH]c5ccccc45)C(=O)NC3=O)c3ccccc3n2)CC1 [sotrastaurin]
# In short: as §1
# alvocidib = compound: CN1CC[C@H](c2c(O)cc(O)c3c(=O)cc(-c4ccccc4Cl)oc23)[C@H](O)C1 [alvocidib]
# In short: as §1
# Tubastatin A = compound: CN1CCc2c(c3ccccc3n2Cc2ccc(C(=O)NO)cc2)C1 [Tubastatin A]
# In short: as §1
# [6] = compound: CNC(=O)C1=CC=CC=C1NC2=NC(=NC=C2Cl)NC3=C(C=C(C=C3)N4CCOCC4)OC
# In short: as §1
# defactinib = compound: CNC(=O)c1ccc(Nc2ncc(C(F)(F)F)c(NCc3nccnc3N(C)S(C)(=O)=O)n2)cc1 [defactinib]
# In short: as §1
# [7] = compound: CNc1nc(-c2ccc3c(N)n[nH]c3c2)cc(N2C[C@@H](C(=O)NC3CCCCC3)CC[C@H]2C)n1
# In short: as §1
# encorafenib = compound: COC(=O)N[C@@H](C)CNc1nccc(-c2cn(C(C)C)nc2-c2cc(Cl)cc(NS(C)(=O)=O)c2F)n1 [encorafenib]
# In short: as §1
# [8] = compound: COC(=O)[C@H](CCSC)NC(=O)C1=C(C=C(C=C1)NC[C@H](CS)N)C2=CC=CC=C2
# In short: as §1
# alisertib = compound: COc1cc(Nc2ncc3c(n2)-c2ccc(Cl)cc2C(c2c(F)cccc2OC)=NC3)ccc1C(=O)O [alisertib]
# In short: as §1
# [9] = compound: COc1cc2nc(-c3cc(F)ccc3O)nc(N[C@@H]3CNC[C@H]3C(C)(C)O)c2cc1OC
# In short: as §1
# gefitinib = compound: COc1cc2ncnc(Nc3ccc(F)c(Cl)c3)c2cc1OCCCN1CCOCC1 [gefitinib]
# In short: as §1
# Sequence of UniProt P53611 (P53611 whole entry, looked up): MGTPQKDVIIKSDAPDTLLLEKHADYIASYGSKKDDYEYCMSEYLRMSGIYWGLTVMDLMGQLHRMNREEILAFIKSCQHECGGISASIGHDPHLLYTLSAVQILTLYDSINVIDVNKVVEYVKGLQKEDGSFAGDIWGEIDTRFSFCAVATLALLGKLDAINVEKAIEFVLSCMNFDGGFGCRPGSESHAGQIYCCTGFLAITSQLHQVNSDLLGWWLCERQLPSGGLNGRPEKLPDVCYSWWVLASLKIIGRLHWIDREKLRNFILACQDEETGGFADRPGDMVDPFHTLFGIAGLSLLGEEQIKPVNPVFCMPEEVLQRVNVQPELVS
# Sequence of UniProt Q8WZA2 (Q8WZA2 whole entry, looked up): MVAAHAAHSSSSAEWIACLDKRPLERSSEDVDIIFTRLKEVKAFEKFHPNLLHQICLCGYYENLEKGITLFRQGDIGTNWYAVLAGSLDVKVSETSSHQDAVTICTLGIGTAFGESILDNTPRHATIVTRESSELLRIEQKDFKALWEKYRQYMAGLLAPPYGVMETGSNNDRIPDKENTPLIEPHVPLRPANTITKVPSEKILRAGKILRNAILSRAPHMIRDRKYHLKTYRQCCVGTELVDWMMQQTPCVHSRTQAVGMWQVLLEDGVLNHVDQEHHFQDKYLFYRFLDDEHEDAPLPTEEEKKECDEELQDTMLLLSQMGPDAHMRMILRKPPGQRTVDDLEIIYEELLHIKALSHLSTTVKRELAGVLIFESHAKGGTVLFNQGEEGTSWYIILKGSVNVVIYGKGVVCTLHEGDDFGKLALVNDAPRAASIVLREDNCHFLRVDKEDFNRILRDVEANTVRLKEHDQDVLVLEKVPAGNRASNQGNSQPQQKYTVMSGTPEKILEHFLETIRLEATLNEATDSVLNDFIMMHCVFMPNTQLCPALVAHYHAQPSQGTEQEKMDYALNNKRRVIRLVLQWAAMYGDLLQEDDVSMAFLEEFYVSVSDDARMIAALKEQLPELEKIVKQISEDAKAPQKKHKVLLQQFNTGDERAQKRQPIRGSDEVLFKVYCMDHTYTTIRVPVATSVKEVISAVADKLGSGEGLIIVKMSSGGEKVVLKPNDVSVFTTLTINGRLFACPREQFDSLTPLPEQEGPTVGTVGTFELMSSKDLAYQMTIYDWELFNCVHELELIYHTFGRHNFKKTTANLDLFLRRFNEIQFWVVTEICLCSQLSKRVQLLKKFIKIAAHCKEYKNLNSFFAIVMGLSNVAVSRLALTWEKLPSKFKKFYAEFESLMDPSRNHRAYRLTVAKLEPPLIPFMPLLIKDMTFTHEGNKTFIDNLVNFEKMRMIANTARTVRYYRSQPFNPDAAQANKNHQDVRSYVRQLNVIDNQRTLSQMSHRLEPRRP
# Sequence of UniProt O75446 (O75446 whole entry, looked up): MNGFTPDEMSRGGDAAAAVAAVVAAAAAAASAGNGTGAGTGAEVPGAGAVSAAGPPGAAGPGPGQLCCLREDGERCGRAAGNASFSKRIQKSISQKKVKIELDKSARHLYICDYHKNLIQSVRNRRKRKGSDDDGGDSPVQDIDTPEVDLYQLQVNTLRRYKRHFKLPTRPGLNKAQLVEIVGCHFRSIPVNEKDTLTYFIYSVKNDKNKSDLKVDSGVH
# Sequence of UniProt Q14644 (Q14644 whole entry, looked up): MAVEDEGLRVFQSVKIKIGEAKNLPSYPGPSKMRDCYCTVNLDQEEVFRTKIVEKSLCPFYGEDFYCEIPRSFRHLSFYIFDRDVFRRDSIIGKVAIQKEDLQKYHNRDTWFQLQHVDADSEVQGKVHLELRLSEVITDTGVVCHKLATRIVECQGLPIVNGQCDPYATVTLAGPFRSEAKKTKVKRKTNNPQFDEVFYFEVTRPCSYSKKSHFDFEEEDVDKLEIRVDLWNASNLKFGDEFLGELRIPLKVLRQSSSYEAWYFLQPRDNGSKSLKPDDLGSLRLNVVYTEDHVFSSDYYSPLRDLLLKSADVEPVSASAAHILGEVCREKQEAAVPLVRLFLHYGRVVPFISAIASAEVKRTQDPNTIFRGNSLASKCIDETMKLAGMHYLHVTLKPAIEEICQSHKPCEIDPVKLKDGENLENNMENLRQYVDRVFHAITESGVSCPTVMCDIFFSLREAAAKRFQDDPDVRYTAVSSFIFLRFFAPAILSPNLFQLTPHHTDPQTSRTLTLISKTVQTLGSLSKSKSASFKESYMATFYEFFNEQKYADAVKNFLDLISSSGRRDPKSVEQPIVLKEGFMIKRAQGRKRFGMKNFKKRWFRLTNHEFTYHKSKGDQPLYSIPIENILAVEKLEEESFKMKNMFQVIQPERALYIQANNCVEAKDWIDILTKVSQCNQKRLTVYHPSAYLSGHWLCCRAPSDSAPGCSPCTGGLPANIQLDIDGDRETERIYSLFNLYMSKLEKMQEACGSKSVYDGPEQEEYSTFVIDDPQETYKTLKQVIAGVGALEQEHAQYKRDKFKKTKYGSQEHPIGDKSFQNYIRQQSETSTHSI
# Sequence of UniProt O15027 (O15027 whole entry, looked up): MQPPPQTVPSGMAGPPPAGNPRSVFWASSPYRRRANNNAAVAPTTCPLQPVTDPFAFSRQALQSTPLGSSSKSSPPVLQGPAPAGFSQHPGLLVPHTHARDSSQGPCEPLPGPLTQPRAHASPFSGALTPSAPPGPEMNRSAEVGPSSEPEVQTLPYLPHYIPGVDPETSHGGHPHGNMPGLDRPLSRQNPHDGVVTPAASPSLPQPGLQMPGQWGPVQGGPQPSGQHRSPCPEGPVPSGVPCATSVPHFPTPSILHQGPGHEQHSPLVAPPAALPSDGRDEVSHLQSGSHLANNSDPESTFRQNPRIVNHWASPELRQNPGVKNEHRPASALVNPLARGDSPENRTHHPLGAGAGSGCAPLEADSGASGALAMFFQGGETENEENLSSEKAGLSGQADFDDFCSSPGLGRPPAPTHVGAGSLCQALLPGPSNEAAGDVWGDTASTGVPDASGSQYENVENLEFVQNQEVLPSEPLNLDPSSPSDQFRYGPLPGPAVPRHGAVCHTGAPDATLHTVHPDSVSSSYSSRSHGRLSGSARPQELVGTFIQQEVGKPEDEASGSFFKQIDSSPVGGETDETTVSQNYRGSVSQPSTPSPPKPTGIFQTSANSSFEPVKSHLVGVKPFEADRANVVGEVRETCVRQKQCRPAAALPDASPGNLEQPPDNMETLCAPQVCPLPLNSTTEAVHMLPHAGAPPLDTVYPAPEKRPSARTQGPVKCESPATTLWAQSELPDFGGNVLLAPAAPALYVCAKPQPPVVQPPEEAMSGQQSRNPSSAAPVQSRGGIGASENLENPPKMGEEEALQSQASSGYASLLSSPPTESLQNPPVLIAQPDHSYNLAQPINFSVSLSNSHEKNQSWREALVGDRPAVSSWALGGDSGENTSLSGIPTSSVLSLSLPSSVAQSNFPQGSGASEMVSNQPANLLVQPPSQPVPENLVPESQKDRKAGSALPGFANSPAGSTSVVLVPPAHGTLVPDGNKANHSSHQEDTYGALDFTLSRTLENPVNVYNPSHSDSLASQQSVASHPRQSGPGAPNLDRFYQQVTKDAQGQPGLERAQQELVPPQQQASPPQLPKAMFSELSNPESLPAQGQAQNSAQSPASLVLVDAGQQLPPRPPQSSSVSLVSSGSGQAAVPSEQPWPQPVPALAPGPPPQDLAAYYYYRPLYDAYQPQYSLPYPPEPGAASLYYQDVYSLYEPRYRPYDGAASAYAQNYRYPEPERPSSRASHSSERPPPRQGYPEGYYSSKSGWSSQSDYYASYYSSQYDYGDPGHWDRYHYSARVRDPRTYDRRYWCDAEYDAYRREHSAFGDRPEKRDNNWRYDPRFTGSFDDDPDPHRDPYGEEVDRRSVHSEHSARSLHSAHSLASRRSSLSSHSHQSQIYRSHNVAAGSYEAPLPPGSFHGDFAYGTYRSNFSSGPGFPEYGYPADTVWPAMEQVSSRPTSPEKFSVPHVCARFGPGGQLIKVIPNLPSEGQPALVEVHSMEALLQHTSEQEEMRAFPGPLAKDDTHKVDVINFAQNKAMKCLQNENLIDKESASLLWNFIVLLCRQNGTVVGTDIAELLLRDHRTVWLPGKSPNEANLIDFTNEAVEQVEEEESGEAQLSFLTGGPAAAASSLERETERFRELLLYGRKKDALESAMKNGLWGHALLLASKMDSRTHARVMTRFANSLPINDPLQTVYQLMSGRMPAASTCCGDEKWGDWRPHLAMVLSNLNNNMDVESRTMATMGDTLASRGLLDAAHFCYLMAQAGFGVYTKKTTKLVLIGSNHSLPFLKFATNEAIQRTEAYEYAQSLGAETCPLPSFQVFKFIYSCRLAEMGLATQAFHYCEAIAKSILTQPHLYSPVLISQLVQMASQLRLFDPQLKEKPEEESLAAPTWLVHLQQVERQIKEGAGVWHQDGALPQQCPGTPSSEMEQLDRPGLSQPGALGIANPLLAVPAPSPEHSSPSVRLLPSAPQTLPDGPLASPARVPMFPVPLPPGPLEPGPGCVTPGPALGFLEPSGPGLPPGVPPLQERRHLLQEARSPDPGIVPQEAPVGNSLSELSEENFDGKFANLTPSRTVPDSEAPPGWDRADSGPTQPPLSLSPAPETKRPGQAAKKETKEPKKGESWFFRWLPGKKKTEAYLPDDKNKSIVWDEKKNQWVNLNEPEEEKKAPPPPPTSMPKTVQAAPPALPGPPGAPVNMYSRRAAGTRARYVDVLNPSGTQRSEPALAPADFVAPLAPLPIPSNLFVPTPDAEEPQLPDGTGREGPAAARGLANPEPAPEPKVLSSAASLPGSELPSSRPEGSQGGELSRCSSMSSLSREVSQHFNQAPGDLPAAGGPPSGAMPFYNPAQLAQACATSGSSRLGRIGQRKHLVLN
# Sequence of UniProt Q9BUV8 (Q9BUV8 whole entry, looked up): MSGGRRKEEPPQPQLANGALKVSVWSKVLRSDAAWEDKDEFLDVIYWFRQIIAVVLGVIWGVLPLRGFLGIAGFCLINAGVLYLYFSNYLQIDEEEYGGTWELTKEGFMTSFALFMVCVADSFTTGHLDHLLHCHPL
Target,log2 fold change (vemurafenib),log2 fold change [1],log2 fold change (barasertib),log2 fold change [2],log2 fold change (volasertib),log2 fold change [3],log2 fold change [4],log2 fold change [5],log2 fold change (saracatinib),log2 fold change (sotrastaurin),log2 fold change (alvocidib),log2 fold change (Tubastatin A),log2 fold change [6],log2 fold change (defactinib),log2 fold change [7],log2 fold change (encorafenib),log2 fold change [8],log2 fold change (alisertib),log2 fold change [9],log2 fold change (gefitinib)
RNF123 (UniProt Q5XPI4),0.034,0.003,0.019,-0.009,-0.048,0.035,-0.045,0.004,-0.006,0.03,0.011,-0.047,-0.002,-0.027,0.017,0.044,-0.062,-0.004,0.017,0.011
RASA3 (UniProt Q14644),-0.008,0.009,0.107,-0.1,-0.082,-0.058,0.105,0.298,-0.003,0.048,-0.089,-0.246,0,0.052,-0.118,-0.005,0.082,-0.006,0.032,-0.043
SERINC3 (UniProt Q13530),0.05,0.074,-0.02,0.039,0.066,-0.05,-0.443 (active),0.224,0.052,0.081,-0.074,-0.008,0.057,-0.091,0.065,0.023,-0.109,-0.047,0.055,0.014
RNF40 (UniProt O75150),0.001,0.008,0.043,-0.005,-0.047,0.002,0.011,-0.033,0.033,-0.012,-0.003,-0.102,0.023,0.022,-0.006,0.015,0.079,-0.002,0,0.013
SAMD4A (UniProt Q9UPU9),-0.032,-0.376,0.005,0.05,0.014,-0.292,1.12,0.115,0.07,0.01,0.039,-0.428,-0.01,0.001,0.04,0.009,-0.032,,0.035,
RETREG2 (UniProt Q8NC44),0.037,-0.036,0.033,-0.009,0.09,-0.086,-0.261,0.014,,0.112,-0.069,-0.025,0,-0.12,,-0.002,-0.096,-0.029,-0.007,-0.058
SAP30 (UniProt O75446),-0.016,0.006,0.051,0.063,-0.054,,0.103,-0.022,0.016,-0.013,-0.022,,,-0.028,0.089,-0.007,0.053,0.044,0.087,-0.285
SEC16A isoform 5 (UniProt O15027),0.03,0.019,0.021,0.038,-0.028,0.006,0.008,-0.037,0.013,-0.01,-0.005,-0.09,0.011,-0.014,-0.002,0.011,0.01,-0.001,0.013,0.014
RETSAT (UniProt Q6NUM9),0.115,0.039,0.076,0,-0.087,-0.297,-0.318,0.116,0.108,-0.119,-0.114,0.179,-0.071,-0.045,0.402,0.079,0.025,,-0.059,
RAB5IF isoform 5 (UniProt Q9BUV8),-0.075,0.129,0.142,-0.03,-0.398,,0.928 (active),-0.362,0.009,,0.249,,0,-0.032,-0.011,0.04,-0.125,0.15,-0.011,0.131
RPTOR (UniProt Q8N122),-0.028,0.022,0.052,-0.024,-0.046,0.038,0.018,-0.039,0,0.046,0.008,-0.11,0.036,0,-0.048,-0.004,-0.007,-0.012,-0.005,-0.007
RAPGEF4 (UniProt Q8WZA2),0.157,0.077,0.022,0.174,0.049,-0.259,-0.887 (active),0.391,0.037,0.001,-0.367,0.156,0.061,-0.023,0.433,0.018,0.147,,0.196,
SCML2 (UniProt Q9UQR0),0.033,-0.006,-0.028,-0.007,-0.018,0.02,0.033,0.032,0.064,-0.067,0.006,-0.204,0.031,-0.03,-0.035,0.01,0.18,0.025,-0.016,-0.053
RPL36AL (UniProt Q969Q0),-0.039,0.012,-0.009,-0.04,-0.013,0.076,-0.076,-0.004,-0.091,-0.032,0.055,-0.056,0.023,0.026,-0.243 (active),0.03,-0.08,-0.057,-0.029,-0.07
RABGGTB (UniProt P53611),-0.022,0.058,0.096,-0.034,0.008,-0.031,0.151,-0.033,-0.017,0.037,-0.015,-0.043,-0.025,0.031,-0.021,0.044,0.065,0.005,0.002,-0.002
